From PMC13494018

What follows are binders tested against VTCN1, Q7Z7D3.
VTCN1, Q7Z7D3, sequence (Q7Z7D3 whole entry): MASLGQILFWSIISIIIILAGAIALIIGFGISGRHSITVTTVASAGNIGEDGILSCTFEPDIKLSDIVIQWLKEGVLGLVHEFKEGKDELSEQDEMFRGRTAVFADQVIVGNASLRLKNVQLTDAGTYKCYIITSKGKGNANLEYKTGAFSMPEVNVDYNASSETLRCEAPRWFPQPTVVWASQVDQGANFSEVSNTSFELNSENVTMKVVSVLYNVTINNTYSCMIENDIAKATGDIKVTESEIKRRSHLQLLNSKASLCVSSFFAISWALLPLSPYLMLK

Row | Binder | binding in a display sort
1 | d4r5_design_ppi_459_dldesign_0_cycle1_af2pred (protein) DLEALKEKYLKETKAAAEKAAKIDKKVGDELKDLAELIKEGYGVKGNYNKAKALAAKAEADAKKEAALKA | not found (inactive)
2 | d4r5_design_ppi_497_dldesign_0_cycle0_af2pred (protein) KKEEVRKITEEAIEKMRTVEPEEAVNAVQDAQFEMQGLAPTAETRRKVARLASEAARLVATGEKVEEGIEKLREAGEYLIESL | not found (inactive)
3 | d4r5_design_ppi_428_dldesign_0_cycle1_af2pred (protein) AAAAAETAAARERAARDLARAEAAAKAGKADPSKAPLAIAILEGVAERFEFYAKAAGPAAAAVAREAAERAKALAKEL | not found (inactive)
4 | d4r5_design_ppi_466_dldesign_0_cycle0_af2pred (protein) SEAEEILRETVERATAAAAAEDPALAPRVRAAAERAAEIAKSQKSIEAAAGVLEIFADRAAAASPAAAAVAREGARRLEELAK | not found (inactive)
5 | d4r5_design_ppi_438_dldesign_0_cycle0_af2pred (protein) SKEEMERRAEQVEKAVEGAEEEAKEGTPEEALALLRSVLRRAKEVAEESKKYPEVKKRAEKALERAEKIKKELLEK | not found (inactive)
6 | d4r5_design_ppi_466_dldesign_0_cycle1_af2pred (protein) EEKKKILEEAAKEAAAAAKADNPELAPRVERLAKRAVEIGTKQKSVEAAAGVMENAADQAAAAAPAAAAVLKKGAEELEKLAK | not found (inactive)
7 | d4r5_design_ppi_400_dldesign_0_cycle1_af2pred (protein) AAAEAAAKEAAKAKADELLKKAKESYEEAKKNKDNKELVFKYLADIEVKAAQADFLGAKDPYAKEKAKEIEKLAKEAEKILK | not found (inactive)
8 | d4r5_design_ppi_490_dldesign_0_cycle0_af2pred (protein) SKEEEAKKTGKEQVKKVKETAETGTAAETAETAQEARAELNEKAAEAGTEEARKIAEEAKKEIREIVKKKKEEEA | not found (inactive)
9 | d4r5_design_ppi_347_dldesign_0_cycle1_af2pred (protein) GREEEAKRVAEVILERLKDPKAQEAAKKTGEAGKAFLEAYELYKKDREAGIEYLAKEILKNPSWAQDFRENYAEEEAK | not found (inactive)
10 | d4r5_design_ppi_378_dldesign_0_cycle0_af2pred (protein) AAAAAAAARAAMAAQAAANAAKAKEVFDKLAETYPEAKDEAKAKAAEVAAAFAATAAAGGDQAQLTANNNAAQDARSEVIAIANKK | not found (inactive)
11 | d4r5_design_ppi_375_dldesign_0_cycle1_af2pred (protein) AAKEMANELQELIEKLREASSVKDQNEVSKVIKEARKKAKEAIKAYEKDPELGKKLFEEAKEILEKALKKAE | not found (inactive)
12 | d4r5_design_ppi_435_dldesign_0_cycle1_af2pred (protein) SKSKKEAEKMREATRAFKEAGKAAAAAIASGETGEEAIAAARAKAEEVIKEAKEVGEGAGEFAEMLKENLDKALAAAS | not found (inactive)
13 | d4r5_design_ppi_473_dldesign_0_cycle1_af2pred (protein) GEAKRKKAEALLERYKARAEELIEKAKASDYVTAESYAISVETRFTDFAAAAEKDPATKEVAKRAKKVGKEYVEKLKKIAEEKKAAE | not found (inactive)
14 | d4r5_design_ppi_448_dldesign_0_cycle0_af2pred (protein) MKEKLKKEAKEAEKKMEELIKKIEEANPEAGKVAREAREKGKASPKGREYTNKGISEAGKLAGPEVAPIAQEARQEAAAADAYKKII | not found (inactive)
15 | d4r5_design_ppi_375_dldesign_0_cycle0_af2pred (protein) KEKEMANKLQEKIEELYSAATPEQQSKVSEKIKEARKAAKEAVKKYKEDEEKGKELFKKAEEILEEGLKEAK | not found (inactive)
16 | d4r5_design_ppi_438_dldesign_0_cycle1_af2pred (protein) DLEELKRRAEQVELLVEMAEEEAKTGSKEEALALLNSAIRDAKEVAEEGAAYPEVSERAKAALERAEKIRKELLAS | not found (inactive)
17 | d4r5_design_ppi_384_dldesign_0_cycle0_af2pred (protein) AVTWDEILDIQARANYYLSEAKKLTEEAYKEAKKLYEEARKHYGEAAKYLADAPKVGEEAKKKAAEHAKEAEKLVKELEELVKKAKE | not found (inactive)
18 | d4r5_design_ppi_384_dldesign_0_cycle1_af2pred (protein) GITWDELMDIQADAFYYLSEAKKITPEAEAKAKELYQKSLEYYKKAAEYLAKAEEVGPEAKEEAKEYADKAAEEVEKLKKLVEEAKN | not found (inactive)
19 | d4r5_design_ppi_429_dldesign_0_cycle0_af2pred (protein) VEEAKKLGEEYIKKVKEAKDAKEALEIGEKAAKELVEKAKASEDGETAQAYLEAASEVKATALRQARKLEE | not found (inactive)
20 | d4r5_design_ppi_400_dldesign_0_cycle0_af2pred (protein) AAAAAAAKAAAKAAAEKDLKRAEEAYKNAKKNKDNKEIVFKNYAEIETKAARADALAAADPYAAEAAKKIKELAEEAEKILK | not found (inactive)

Each binder was assayed against control:Baker_PD-L1, Q9NZQ7.
control:Baker_PD-L1, Q9NZQ7, sequence (Q9NZQ7 whole entry): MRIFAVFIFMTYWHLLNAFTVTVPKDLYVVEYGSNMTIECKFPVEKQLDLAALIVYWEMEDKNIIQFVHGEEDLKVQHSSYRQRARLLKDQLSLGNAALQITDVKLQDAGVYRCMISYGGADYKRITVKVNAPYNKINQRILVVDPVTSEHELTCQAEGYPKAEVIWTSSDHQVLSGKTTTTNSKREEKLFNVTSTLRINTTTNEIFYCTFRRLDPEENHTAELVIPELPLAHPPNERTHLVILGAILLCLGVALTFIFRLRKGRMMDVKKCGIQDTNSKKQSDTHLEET

Row | Binder | binding in a display sort
21 | Pdl1_binder_AF2_51 (protein) MEVIYADTKEEATMKVMEALSRGVAREDILVYLKDAKDAEKLAKVWGVTAKLA | not found (inactive)
22 | Pdl1_binder_AF2_35 (protein) SLKEKAEKHIEEAEKLAKKVGELADKEKAEKAIELLKKGTPESIVEAIALLDQLAKEEKENKEEVRKLASEAIVAAMKAAALLDAAEE | not found (inactive)
23 | Pdl1_binder_AF2_12 (protein) MHRTVTVKNEAEAIAAVIEAYHSGEKLTIVTDSEEIAKKAERLNKQLGGNATFEV | not found (inactive)
24 | Pdl1_binder_AF2_3 (protein) MEKAEERKKWLLEKLKELGVEVKEISLDGHVVITGAKSEEALKGAESLVKMFGLFLGVEAKVEVV | not found (inactive)
25 | Pdl1_binder_AF2_5 (protein) EEDLEKLVELARKALEHIKRAAEYSKEDESKMAEELAKAVALASEISKIDVEVAKLVLKAVNAVMKGDRLEEGVKLAEEALKRAEEKK | binds (active)
26 | Pdl1_binder_AF2_43 (protein) SAIEKTKEKIRQLFESAGVEVEDIEVEGDTITVHVKEDTEAARQAALLANVYAEDKVGLKVVLEA | not found (inactive)
27 | Pdl1_binder_AF2_18 (protein) DEETRREIAEHLLRVAKKDQGLVDAEIEGDKVRVKAKTEEQYEKGKIAAEAAAAIVGGEAEAEIV | not found (inactive)
28 | Pdl1_binder_AF2_49 (protein) SKKVRFQAYQASAEVIAKEVGGYVVSTGPDKVVIAAPTEEAAEKARKALDELGKAFGFGYEVFVA | not found (inactive)
29 | Pdl1_binder_AF2_52 (protein) IKEKIEELEKKAEEEVEEAKKLDKEEANKKLNKLSTEIYIEAIQVNDEEFRKKAVEILTKIAKESKELGLEEAEKAASSFAEELKEKL | not found (inactive)
30 | Pdl1_binder_AF2_45 (protein) MIVHIETPTRDLQLFLKLYAEEKGFKVVEAGETSLVIESDLPREKVEKFIRIAEAMGAKVEVEE | binds (active)
31 | Pdl1_binder_AF2_22 (protein) YRIAIFFPSREKAEEWAAEARAAGRLVRYLTNLMVVEVDSEEEARAVAAEAEALGAATVFLD | not found (inactive)
32 | Pdl1_binder_AF2_13 (protein) MYVLVAKADENEARFLKLMAEKLGVKAEVEGDIVTFVSDDKEAIEIIRRFLEKEGRVISFEE | not found (inactive)
33 | Pdl1_binder_AF2_33 (protein) MEEAKRVAEQMALMMRAAGEEASVEVEGDKITIYYKGDDESLWEVAESVAEKIEEKYGVEVEVVR | not found (inactive)
34 | Pdl1_binder_AF2_8 (protein) YKLVVEAPNEKIAEQIKEIAESIGAKAEIEGMKVVIEADDKQTIEFIKLYAEEKGAKVLEIT | binds (active)
35 | Pdl1_binder_AF2_6 (protein) SDELRVEAVQVAQEASVAIARAERAVAEGDAEEIRRAAEELERAARRAEEQAERLEEAGDKGMAEFLRRVVERAREAAARARRAAEEL | not found (inactive)
36 | Pdl1_binder_AF2_30 (protein) MSKRDELLTKALEYLQKATKLVYEHDPETAREIAHHFSKAVADPEKAEEELEKALELAEKAAAEMERGEELRELMEKAKEYVLEYVKL | not found (inactive)
37 | Pdl1_binder_AF2_7 (protein) DKESAAKKAIQLLEIARERVVADPAAAKAFKEAAKLVEVMLKDAGADEEKAEKVEEKAEKAADAYAAGDKETADKYYEEAVELVKEAA | not found (inactive)
38 | Pdl1_binder_AF2_2 (protein) SIEEMVEEMEKLLEEAAKIVPEIKELLEKAKEIAKKAIEIAKKKGNGEAVAKIFRDMAEMTLRAAKFDKKGAENAALLMIKRAEDIAE | not found (inactive)
39 | Pdl1_binder_AF2_37 (protein) SETTLKETAKLIEVMAKDRGEFVKIEAKGDKIVLYTKTEEGAKKINKEGSKLAKSVGVEFEAKVA | not found (inactive)
